The target in experiment [1] is Bromodomain-containing protein 4 (Homo sapiens) (UniProt O60885). The conditions noted are these: Compound concentration 20.0 uM, Protein concentration 2.0 uM, Result type QC Liability.
The target of experiment [2] is T1, Transcription intermediary factor 1-alpha (Homo sapiens) (UniProt O15164).
T1 sequence (whole entry): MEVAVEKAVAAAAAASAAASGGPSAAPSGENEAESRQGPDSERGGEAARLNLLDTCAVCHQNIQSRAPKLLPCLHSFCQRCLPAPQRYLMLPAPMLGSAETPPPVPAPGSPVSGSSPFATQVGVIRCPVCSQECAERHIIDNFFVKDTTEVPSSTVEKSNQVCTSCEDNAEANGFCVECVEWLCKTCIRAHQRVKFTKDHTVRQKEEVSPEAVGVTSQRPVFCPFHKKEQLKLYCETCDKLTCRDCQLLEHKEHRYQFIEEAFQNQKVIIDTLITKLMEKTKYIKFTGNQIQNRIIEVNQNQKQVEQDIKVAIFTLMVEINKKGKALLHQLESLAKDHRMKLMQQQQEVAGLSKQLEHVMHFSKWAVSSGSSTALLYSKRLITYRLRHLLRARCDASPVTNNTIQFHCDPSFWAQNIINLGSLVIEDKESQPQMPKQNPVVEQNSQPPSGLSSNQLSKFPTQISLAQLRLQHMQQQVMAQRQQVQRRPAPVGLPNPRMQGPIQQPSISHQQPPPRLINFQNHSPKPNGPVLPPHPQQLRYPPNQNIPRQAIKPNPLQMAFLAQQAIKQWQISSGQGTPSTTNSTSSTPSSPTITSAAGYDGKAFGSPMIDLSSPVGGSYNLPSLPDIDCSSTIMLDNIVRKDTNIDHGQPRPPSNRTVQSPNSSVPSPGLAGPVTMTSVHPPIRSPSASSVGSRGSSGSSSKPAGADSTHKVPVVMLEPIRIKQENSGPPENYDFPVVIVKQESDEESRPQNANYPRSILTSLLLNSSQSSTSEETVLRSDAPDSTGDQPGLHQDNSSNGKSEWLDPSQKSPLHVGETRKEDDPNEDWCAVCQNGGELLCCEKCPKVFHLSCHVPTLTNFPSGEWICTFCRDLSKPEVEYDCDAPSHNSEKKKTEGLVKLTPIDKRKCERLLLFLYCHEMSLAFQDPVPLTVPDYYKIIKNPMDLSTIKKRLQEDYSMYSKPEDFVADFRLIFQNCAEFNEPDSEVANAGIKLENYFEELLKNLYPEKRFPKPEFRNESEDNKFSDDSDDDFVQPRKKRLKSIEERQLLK
The note with it: Compound concentration 20.0 uM, Protein concentration 2.0 uM, Result type QC Liability.

Data on 33 compounds can be found in ChEMBL document CHEMBL5308504, “Tm Shift (DSF) assay results for EUbOPEN Chemogenomics Library” (2023).

Several values for one entry are separate records, joined by “and”; a condition that tells them apart may be missing. Equal entries are not always repeated.

Usually ΔTm stands for the change in melting temperature against a reference sample.

Turning to `COc1c(NC(=O)c2cc3cccc(Oc4ccnc(C(=O)N5CCN(C)CC5)c4)c3n2C)cc(C(C)(C)C)cc1NS(C)(=O)=O`, the ΔTm in experiment [1] is -2.76 °C; in experiment [2], -2.21 °C.

Take `CN1CCN(c2ccc(-n3cc(-c4ccncc4OCC4CCNCC4)cn3)cc2)CC1`: the ΔTm in experiment [1] was -1.52 °C; in experiment [2], -2.76 °C.

On to `CN[C@@H](C)C(=O)N[C@H](C(=O)N1CCC[C@H]1c1nc(C(=O)c2ccc(F)cc2)cs1)C1CCCCC1`, for which the values for the ΔTm in experiment [1] and in experiment [2] were -3.21 °C and -1.98 °C, respectively.

Consider `CNCc1ccc(-c2cc(-c3nc(-c4ccc(S(=O)(=O)C(C)C)cc4)cnc3N)on2)cc1`, for which the figures for the thermal shift (ΔTm) in experiment [1] and in experiment [2] were -2.54 °C and -0.96 °C, respectively.

As to `CN(C)C(=O)c1cc2cnc(Nc3ccc(N4CCN(CCCCNC(=O)COc5cccc6c5C(=O)N(C5CCC(=O)NC5=O)C6=O)CC4)cn3)nc2n1C1CCCC1` (stereo unspecified), the values for the ΔTm in experiment [1] and in experiment [2] were -0.39 °C and -1.79 °C, respectively.

Regarding `COCCN1CCN(CCn2ccc(Nc3ncc4c(n3)-c3c(nn(C)c3-c3ccccc3)C[C@H]4C)n2)CC1`, the thermal shift (ΔTm) in experiment [1] is -1.68 °C; in experiment [2], -2.88 °C.

In the case of `Cc1ccc2c(NS(=O)(=O)c3ccccc3Cl)cccc2c1Oc1ncccc1-c1ccnc(N[C@H]2CCCNC2)n1`, the ΔTm in experiment [1] came out at 0.99 °C; in experiment [2], 1.37 °C.

For `CC(C)c1nc2c(c3c1[C@H](c1ccc(C(F)(F)F)cc1)OC31CCOCC1)[C@H](O)CC(C)(C)C2`, the ΔTm in experiment [1] is -0.03 °C; in experiment [2] it was 0.26 °C.

`Nc1nccc(-c2c(-c3ccc(F)cc3)ncn2C2CCN(Cc3ccon3)CC2)n1`: the ΔTm in experiment [1] was -2.58 °C; in experiment [2] it was -2.27 °C.

Take `CC(C)(O)c1coc(S(=O)(=O)NC(=O)Nc2c3c(cc4c2CCC4)CCC3)c1`: the shift in melting temperature (ΔTm) was -0.92 °C in experiment [1] and -0.55 °C in experiment [2].

On to `O=C(O)C[C@H]1CCn2c1c(Sc1ccc(Cl)cc1)c1ccc(F)cc12`, for which the ΔTm in experiment [1] is 0 °C; in experiment [2], -1.67 °C.

As to `Cc1ccc(NC(=O)c2ccc3c(c2)OCCO3)cc1NC(=O)c1ccc2nc(OCCN3CCCC3)ccc2c1`, the ΔTm in experiment [1] was -12.8 °C; in experiment [2], -0.86 °C.

In the case of `CCCCCCCC/C=C\CCCCCCCC(=O)NCCO`, the results for the ΔTm in experiment [1] and in experiment [2] were -1.73 °C and -2.56 °C, respectively.

`CCc1c(-c2ccc3[nH]ncc3c2)cnc(N)c1-c1ccc(O)cc1`: the ΔTm was -1.17 °C in experiment [1] and -2.74 °C in experiment [2].

`COc1ccccc1[C@@H]1CNCCC12CCN(C(=O)[C@](OC)(c1ccccc1)C(F)(F)F)CC2`: the ΔTm was -0.33 °C in experiment [1] and 0.2 °C in experiment [2].

With `CC(=O)N(CCN(C)C)c1ccc(N/C(=C2\C(=O)Nc3cc(Cl)ccc32)c2ccccc2)cn1`, the values for the ΔTm in experiment [1] and in experiment [2] were -1.57 °C and -4.13 °C, respectively.

Consider `C[C@@H](COCCC(=O)N1CCN(c2ncc(C(F)(F)F)cn2)CC1)Nc1cn[nH]c(=O)c1C(F)(F)F`, for which the ΔTm is -1.99 °C in experiment [1] and -0.95 °C in experiment [2].

Turning to `NC(=O)c1ccccc1Nc1nc(-c2ccc(N3CCOCC3)cc2)cc2ncccc12`, the figures for the thermal shift (ΔTm) in experiment [1] and in experiment [2] were -2.32 °C and -2.3 °C, respectively.

For the compound `CN(C)C(=O)Cn1cc(-c2ccc(-c3cncc4ccccc34)cc2)cn1`, the ΔTm was -2.19 °C in experiment [1] and 0.13 °C in experiment [2].

As to `Oc1c(CN2CCCC2)cc(COCc2ccccc2)c2cccnc12`, the ΔTm in experiment [1] was -2.69 °C; in experiment [2] it was -4.08 °C.

Regarding `CCN1CCN(Cc2ccc(Nc3ncc(F)c(-c4cc(F)c5nc(C)n(C(C)C)c5c4)n3)nc2)CC1`, the ΔTm in experiment [1] is -1.43 °C; in experiment [2] it was -2.28 °C.

With `CCOc1cc(CC(=O)N[C@@H](CC(C)C)c2ccccc2N2CCCCC2)ccc1C(=O)O`, the values for the ΔTm in experiment [1] and in experiment [2] were -0.4 °C and -1.24 °C, respectively.

For `CCCCc1c(-c2ccccc2)nc(N)nc1-c1ccc(OCc2ccccc2)c(F)c1F`, the ΔTm in experiment [1] is -11.4 °C; in experiment [2], -1.94 °C.

As to `CN(C)c1ccc(-c2cc3ncccc3c(OCCCCO)n2)cc1`, the ΔTm in experiment [1] is -2.64 °C; in experiment [2], -3.64 °C.

Take `CN1CCC(C#N)(NC(=O)[C@@H](NC(=O)N2CCOCC2)C(C)(C)C)CC1`: the values for the thermal shift (ΔTm) in experiment [1] and in experiment [2] were 0.17 °C and 0.14 °C, respectively.

`Cc1csc(-c2nnc(Nc3ccc(Oc4ncccc4-c4ccnc(N)n4)cc3)c3ccccc23)c1`: the ΔTm in experiment [1] is 11.5 °C; in experiment [2] it was -1.04 °C.

Turning to `C[C@H](CCC(=O)O)[C@H]1CC[C@H]2[C@@H]3CC[C@@H]4C[C@H](O)CC[C@]4(C)[C@H]3C[C@H](O)[C@]12C`, the figures for the ΔTm in experiment [1] and in experiment [2] were -3.05 °C and -3.23 °C, respectively.

On to `COc1ccc(C(F)(F)F)cc1NC(=O)Nc1ccc(Oc2cc(C)nc(N)n2)c2ccccc12`, for which the ΔTm is -0.19 °C in experiment [1] and -0.94 °C in experiment [2].

Turning to `CNc1oc(-c2cccc3ccccc23)nc1C#N`, the figures for the ΔTm in experiment [1] and in experiment [2] were -3.26 °C and -0.7 °C, respectively.

On to `COc1cc(C(=O)NCCOCCOCCOCCC(=O)Nc2cccc3c2C(=O)N(C2CCC(=O)NC2=O)C3=O)ccc1Nc1ncc(C(F)(F)F)c(Oc2cccc3c2C(=O)CC3)n1` (stereo unspecified), for which the shift in melting temperature (ΔTm) in experiment [1] was -4.34 °C; in experiment [2] it was 0.52 °C.

`CCCCCNC(=O)N1CCC(CN(Cc2ccc(Cl)cc2)Cc2ccc([N+](=O)[O-])s2)C1` (stereo unspecified): the ΔTm was -2.51 °C in experiment [1] and -3.43 °C in experiment [2].

For the compound `O=C(O)C[C@H]1CC[C@H](c2ccc(NC(=O)c3nnc(Nc4ccc(F)c(F)c4)o3)cc2)CC1`, the ΔTm in experiment [1] is -0.2 °C; in experiment [2] it was 0.52 °C.

With `COc1cc(-c2cc3ncccc3c(O[C@H](C)[C@H]3CNC(=O)C3)n2)cc(OC)c1OC`, the ΔTm in experiment [1] was -1.66 °C and 1.15 °C; in experiment [2], 0.28 °C and -2.67 °C.
